The list is not random: actives were taken first. Their share in the collection is about 3.3%.
Efflux pump inh: antifungal efflux pump inhibition, Nile Red retention. inhibition, % at 10 µM. AID 485275. 330,000 compounds, 0.44% hits. S. cerevisiae Candida pump triplex;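 active = plate passing quality check with inhibition over a set limit, or well fluorescence over plate mean plus 4 SD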;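 note: Nile Red retained in pooled yeast measured as flow cytometry median fluorescence; higher means more Nile Red kept so more efflux inhibition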
PHOSPHO1 inh: blocks human PHOSPHO1 phosphatase activity. recombinant PHOSPHO1, absorbance phosphatase assay. 290,000 compounds, 1.1% hits. Q8TCT1. inhibition, % at 13.3 µM; in the data active = inhibition above about 60%
H9c2 protect: modulators protecting cardiomyocytes from myocardial damage; protection from H2O2 cell death, % at 20 µM; 360,000 compounds, 0.63% hits; H9c2 cardiomyocytes, H2O2 injury protection, ATPLite, 2 h;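 active = compounds giving at least 50% protection of heart cells from peroxide-induced death in the single-dose screen, raw or plate-pattern-corrected value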
KCC2 mod: modulates chloride dependent transport by human KCC2 | Q9H2X9 | KCC2 cells, thallium flux FluoZin-2 fluorescence | B-score of Tl+ flux slope (higher = more flux/activation; lower = inhibition) at 10 µM | 190,000 compounds, 2.2% hits | AID 1456;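 active = thallium flux slope and its plate-corrected score both differing from the plate sample mean at a set confidence after two filtering rounds, in either direction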;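 note: slope of fluorescence scaled to starting intensity during 10 to 20 s after thallium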
Target sequence (Q9H2X9 whole entry, looked up): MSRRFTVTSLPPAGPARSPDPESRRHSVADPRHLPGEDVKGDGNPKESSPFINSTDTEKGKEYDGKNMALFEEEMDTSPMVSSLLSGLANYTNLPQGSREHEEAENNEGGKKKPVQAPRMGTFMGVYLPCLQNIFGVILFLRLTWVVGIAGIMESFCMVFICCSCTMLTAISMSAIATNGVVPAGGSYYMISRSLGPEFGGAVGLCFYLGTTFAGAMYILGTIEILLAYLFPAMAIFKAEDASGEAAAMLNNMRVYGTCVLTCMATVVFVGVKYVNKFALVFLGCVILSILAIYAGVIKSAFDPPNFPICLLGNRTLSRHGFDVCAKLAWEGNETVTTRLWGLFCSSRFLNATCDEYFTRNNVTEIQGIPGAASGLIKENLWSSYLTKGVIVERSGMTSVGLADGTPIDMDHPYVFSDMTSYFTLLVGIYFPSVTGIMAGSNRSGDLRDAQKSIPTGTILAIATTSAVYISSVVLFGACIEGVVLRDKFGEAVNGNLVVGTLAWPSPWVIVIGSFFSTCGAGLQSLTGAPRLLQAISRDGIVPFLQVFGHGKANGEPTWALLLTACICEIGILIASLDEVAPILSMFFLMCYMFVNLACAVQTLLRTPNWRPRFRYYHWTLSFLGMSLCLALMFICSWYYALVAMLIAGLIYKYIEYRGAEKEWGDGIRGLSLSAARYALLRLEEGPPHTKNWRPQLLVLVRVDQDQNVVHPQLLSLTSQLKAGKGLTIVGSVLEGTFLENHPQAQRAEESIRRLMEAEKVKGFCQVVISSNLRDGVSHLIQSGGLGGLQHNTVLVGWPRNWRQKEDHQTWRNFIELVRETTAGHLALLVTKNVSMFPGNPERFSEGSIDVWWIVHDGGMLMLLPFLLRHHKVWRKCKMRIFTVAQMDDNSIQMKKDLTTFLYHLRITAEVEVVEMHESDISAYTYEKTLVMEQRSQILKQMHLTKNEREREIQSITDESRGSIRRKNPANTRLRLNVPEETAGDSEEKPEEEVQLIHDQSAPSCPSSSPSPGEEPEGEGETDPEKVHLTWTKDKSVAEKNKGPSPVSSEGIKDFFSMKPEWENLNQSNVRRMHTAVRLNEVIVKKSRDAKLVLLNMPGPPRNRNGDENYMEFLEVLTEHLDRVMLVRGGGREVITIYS
Calb FLC: C. albicans growth modulation with fluconazole; C. albicans CaCi-2 (fluconazole-resistant clinical isolate) + fluconazole, Alamar Blue growth, 48 h; growth inhibition, % (test concentration not listed); 300,000 compounds, 0.57% hits;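 active = growth inhibition above about 58% in most replicates, limit read from the data, passing the limit was not always enough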;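 note: all wells also contain fluconazole at 8 µg/ml as a sub-toxic cotreatment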
Hits are given with their value; - = inactive; ? = inconclusive; . = no result given.

SMILES | Efflux pump inh | PHOSPHO1 inh | H9c2 protect | KCC2 mod | Calb FLC
COc1ccc(C(=O)CC(Nc2ccc([N+](=O)[O-])cc2)c2ccc(OC)cc2)cc1 (centres undefined) | - | - | - | - | -
O=C(CSc1nnc2scc(-c3ccccc3)n12)Nc1nsc(-c2ccccc2)n1 | - | 67 | - | - | -
CCOc1cccc(C(=O)NC(=S)Nc2cccnc2)c1 | - | - | - | - | -
NC(=O)CC12CC3CC(C1)CC(CC(N)=O)(C3)C2 | - | - | - | - | 87
Fc1ccccc1COc1ccc(Br)cc1CNCc1cccnc1 | - | - | - | - | -
Cc1ccc(COC(=O)c2ccc3ccccc3n2)cc1 | - | - | - | . | -
CCC(=O)Nc1ccc(NC(=O)CSc2nnc(-c3ccc(O)cc3)n2CC2CCCO2)cc1 (centres undefined) | - | - | - | - | -
CCCN=C(N)/C(C(=O)OCC)=C(\O)c1ccc(OC)cc1 | - | - | - | . | -
Cc1sc2ncnc(SCC(=O)NCC3CCCO3)c2c1C (centres undefined) | - | . | - | . | .
COc1ccc(CC(=O)Nc2cccc(-c3nnc(-c4ccco4)o3)c2)cc1 | - | - | - | - | -
Cn1c(COc2ccc(Cl)cc2)nnc1SCc1ncc(-c2ccccc2)o1 | - | 80 | - | - | -
CCOC(=O)c1cnc2ccc(C)cc2c1Nc1ccc(N2CCOCC2)cc1 | - | - | - | . | 96.2
CC(C)CCNC(=O)c1cn(C)c2ccc(S(=O)(=O)N3CCCC3)cc2c1=O | - | - | - | . | -
C=C1[C@H](C)CN[C@H]1CCO | . | . | - | . | .
CCCCC(=O)NNC(=S)NC(=O)c1ccc([N+](=O)[O-])cc1 | - | 61 | - | - | ?
COc1cc(/C(C)=N/NC(=O)CSc2nc3ccccc3[nH]2)ccc1O | - | - | - | - | -
COc1cccc(/C=C/C(=O)c2ccc3c(c2)OCCO3)c1OC | - | - | - | . | -
Cc1ccc(O)c(-c2cc3ccccc3[nH]2)c1 | - | - | - | - | 83
O=C(c1cc2c(s1)CCCCC2)N1CCN(c2ncccn2)CC1 | - | - | - | - | 76
COc1ccc(N(C)C(=O)C2CCCN2S(=O)(=O)c2cccc3nsnc23)c(OC)c1 (centres undefined) | - | 64 | - | . | -
C=CCn1c(SCC(=O)N(CCOC)c2c(N)n(CC(C)C)c(=O)[nH]c2=O)nc2ccccc21 | - | . | - | . | -
CCn1cnc2c1c(=O)n(CC(=O)NCC(C)C)c(=O)n2Cc1ccccc1 | - | - | - | . | -
COc1cc2oc3ccc(C#Cc4ccc(N)cc4)cc3c(=O)c2cc1OC | - | . | 57 | . | -
COc1cc(/C=N/N2C(=O)CSC2=S)ccc1O | - | - | - | . | -
O=C1SC(c2ccccc2)=N/C1=C/c1ccco1 | - | 73 | - | - | -
SMILES | Efflux pump inh | PHOSPHO1 inh | H9c2 protect | KCC2 mod | Calb FLC
O=C(N/N=C/c1ccc(OC(=O)c2ccccc2Cl)cc1)c1cc(O)cc(O)c1 | - | - | 54 | . | -
CCC(=O)NC(c1ccc(Cl)cc1Cl)c1ccc2cccnc2c1O (centres undefined) | - | - | - | . | 107
CCC(=O)Nc1cccc(-c2nnc(-c3cccc(NC(=O)CC)c3)o2)c1 | - | - | 85 | - | -
CC(C)[C@H](NC(=O)N1c2ccccc2NC(=O)[C@@H]1C(C)C)C(=O)N[C@H](Cc1ccccc1)C(=O)O | - | 65 | - | . | -
Cc1sc2ncnc(N/N=C/c3ccccc3O)c2c1C | - | - | 53.7 | - | -
COc1ccc(S(=O)(=O)NN=C2CCCCC2)cc1 | - | 74 | - | - | -
COC(=O)C1=C(C)N(C)C(=O)NC1c1c(O)ccc2ccccc12 (centres undefined) | - | - | - | . | -
COc1ccc(CNn2c(-c3cccs3)nc3ccccc3c2=O)cc1OC | - | - | 67 | - | -
O=C(Nc1ccc(Cl)cc1)c1nc[nH]c1C(=O)NCCCNC(=O)c1[nH]cnc1C(=O)Nc1ccc(Cl)cc1 | - | . | . | . | .
C[C@@H]1ON(C)[C@H]2C[C@H]3c4[nH]c5ccc(-c6ccc7c(c6)OCO7)cc5c4CCN3C[C@@H]12 | . | . | 62 | . | .
COc1ccc(C(=O)NC(=S)N2CCC(C)CC2)cc1 | - | 69 | - | . | -
CCOC(=O)N1CCC(N2C(=O)c3ccccc3C2=O)CC1 | - | 99.1 | - | - | -
CN(Cc1ccccc1)C(=O)CSc1nc2cc(C(=O)N3CCC(C(N)=O)CC3)ccc2c(=O)n1-c1ccccc1 | - | - | . | - | -
O=C(CC(=O)c1ccccc1O)c1cccc(F)c1 | - | - | - | . | -
CC(C)(C)Cc1nnc(NS(=O)(=O)c2ccc(F)cc2)s1 | - | 77.6 | - | - | -
COc1cccc(C(=O)NC(=S)Nc2ccc([N+](=O)[O-])cc2C)c1 | - | - | - | 6.6 | -
Cc1ccc(C)c(NC(=O)C(Sc2ncnc3ccccc23)c2ccccc2)c1 (centres undefined) | - | - | 55 | - | -
N/C(=N\OS(=O)(=O)c1ccccc1)c1ccccn1 | - | 79 | - | - | -
Cc1csc(NC(=O)COc2ccc3c(c2)CCC3)n1 | - | . | - | . | .
N#Cc1ccc(C(=O)N(Cc2ccco2)c2c(N)n(Cc3ccccc3)c(=O)[nH]c2=O)cc1 | - | . | - | . | .
O=C(COc1ccc(Br)cc1)N1CCNC1=O | - | - | - | . | -
CC1(C(=O)CSc2ncn[nH]2)CCC(=O)O1 (centres undefined) | - | 92.8 | . | - | -
O=C(N/N=C/c1ccc(O)cc1)c1csc2ccccc12 | - | - | - | - | 114
Cc1ccc(S(=O)(=O)Nc2cccc3ncccc23)s1 | - | - | - | 52 | -
CCCn1c(NC(=O)c2cccc(S(=O)(=O)N3CCCC3)c2)nc2ccccc21 | - | - | 99.1 | - | -
SMILES | Efflux pump inh | PHOSPHO1 inh | H9c2 protect | KCC2 mod | Calb FLC
COc1cc(C(=O)N/C(=C\c2cn(C)c3ccccc23)C(=O)NCCCn2ccnc2)cc(OC)c1OC | - | - | - | . | -
Cc1[nH]c(C)c(S(=O)(=O)N(Cc2ccccc2)C(C)C)c1C(=O)N1CCCC1 | - | - | - | . | -
N/C(Cn1cncn1)=N\NC(=O)C(=O)Nc1ccccc1 | - | - | - | - | -
CCCC(=O)NC(c1ccccc1Cl)c1ccc2cccnc2c1O (centres undefined) | - | - | - | . | 83
CC1CCN(C(=O)c2ccc(NS(=O)(=O)c3ccc4[nH]c(=O)[nH]c4c3)cc2)CC1 | - | . | - | . | .
O=C(NNC(=O)c1ccc2ccccc2c1O)c1ccccc1Cl | - | - | - | . | 85.7
CS(=O)(=O)N(CC(=O)N1CCOCC1)c1ccc2c(c1)OCO2 | - | - | - | - | -
CCOC(=O)C1=c2/c(=C/c3ccncc3)c(N)c(C(=O)OC)n2C(=O)C(c2ccncc2)S1 (centres undefined) | - | - | 55 | - | -

High-throughput results from PubChem.
